# Values without a mark were called inactive. Results filed as inconclusive are left out. Where a call stands in place of a potency, no number is given. Activity calls are given as the source filed them. Unless noted, calls follow the shape of the dose curve; as a rule, active = well fitted curve in the direction sought with a large enough effect in the repeat runs; inconclusive = weak or mixed curves; inactive = no such curve, though single readings can be large; an effect the other way counts as inactive or inconclusive.
# Columns and labels:
# [1] = qHTS assay to identify small molecule agonists of the TGF-beta/Smad signaling pathway (AID 1346859; active = well fitted activation curve with a large enough effect in the signal ratio in the repeat runs, not every such curve was filed as active; the % refers to the signal ratio; also: series mostly up to about 77 µM)
# In short: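 After overnight seeding, SBE-bla HEK 293T cells are dosed with compounds in DMSO and kept 5 hr at 37 C, 5% CO2. LiveBLAzer-type FRET substrate is then applied for 2 hr at room temperature.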
# [2] = molecular target: Thyrotropin-releasing hormone receptor (Homo sapiens) (UniProt P34981); assay: qHTS assay to identify small molecule antagonists of the thyrotropin-releasing hormone receptor (TRHR) signaling pathway (AID 1346877; active = well fitted inhibition curve with a large enough effect in the repeat runs, not every such curve was filed as active; also: series mostly up to about 51 µM)
# Thyrotropin-releasing hormone receptor (Homo sapiens), sequence (P34981 whole entry, looked up): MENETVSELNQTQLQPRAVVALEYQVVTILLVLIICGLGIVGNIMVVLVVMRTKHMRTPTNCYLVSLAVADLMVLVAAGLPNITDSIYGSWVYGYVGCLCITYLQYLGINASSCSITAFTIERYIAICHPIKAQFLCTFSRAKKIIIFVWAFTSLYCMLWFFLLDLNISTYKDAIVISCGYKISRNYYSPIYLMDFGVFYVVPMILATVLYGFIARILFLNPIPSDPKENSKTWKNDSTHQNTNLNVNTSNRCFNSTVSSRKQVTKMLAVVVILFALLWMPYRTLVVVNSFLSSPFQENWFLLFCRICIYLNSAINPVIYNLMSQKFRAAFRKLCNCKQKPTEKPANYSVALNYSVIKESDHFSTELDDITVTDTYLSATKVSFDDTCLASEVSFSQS
# In short: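 TRHR-expressing HEK293 cells were seeded, cultured 18 h at 37 °C, then loaded with calcium dye for 2 h. Compounds were pre-incubated 5 min at room temperature before 1 nM TRH (final) was added, and kinetic fluorescence was recorded for 3 min.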
# [3] = Human pregnane X receptor (PXR) small molecule agonists, qHTS cell viability counter screen (AID 1346977); also: nearly all actives have a fitted effect of over 50% in size
# In short: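 Viability counter screen: CellTiter-Fluor signal in PXR-Luc HepG2 cells, 24hr compound exposure, 37C, 5% CO2.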
# [4] = Caspase-3/7 induction in HepG2 cells by small molecules, qHTS assay (AID 1346978); also: nearly all actives have a fitted effect of over 15% in size
# In short: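 Wild-type HepG2 cells, 2,000/well, settled 5 hr at 37 C and 5% CO2, then compound-treated for 17 hr; caspase-3/7 activity read by luminescent Caspase-Glo 3/7 after 30 min at room temperature.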
# [5] = Caspase-3/7 induction in CHO-K1 cells by small molecules, qHTS cell viability counter screen (AID 1346979); also: nearly all actives have a fitted effect of over 35% in size
# In short: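 Viability readout by fluorescence (CellTiter-Fluor) on wild-type CHO-K1 cells exposed for 16hr at 37C and 5% CO2 to compounds delivered in DMSO; reagent incubated 1hr before reading.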
# [6] = Caspase-3/7 induction in CHO-K1 cells by small molecules, qHTS assay (AID 1346980); also: nearly all actives have a fitted effect of over 15% in size
# In short: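 Wild-type CHO-K1 cells exposed to compounds for 17hr at 37 C, 5% CO2. Caspase-3/7 activity then measured by Caspase-Glo 3/7 luminescence after 30min at room temperature.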
# [7] = Caspase-3/7 induction in HepG2 cells by small molecules, qHTS cell viability counter screen (AID 1346981); also: series mostly up to about 92 µM; nearly all actives have a fitted effect of over 30% in size
# In short: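 Wild-type HepG2 cells (2,000/well) were allowed to settle for 5 hr at 37 C, 5% CO2, then dosed with compounds in DMSO by pin transfer. After 16 hr at 37 C, CellTiter-Fluor was added and fluorescence read 1 hr later.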
# [8] = molecular target: Nuclear receptor subfamily 1 group I member 2 (Homo sapiens) (UniProt O75469); assay: Human pregnane X receptor (PXR) small molecule agonists, qHTS assay (AID 1346982); also: nearly all actives have a fitted effect of over 35% in size
# Nuclear receptor subfamily 1 group I member 2 (Homo sapiens), sequence (O75469 whole entry, looked up): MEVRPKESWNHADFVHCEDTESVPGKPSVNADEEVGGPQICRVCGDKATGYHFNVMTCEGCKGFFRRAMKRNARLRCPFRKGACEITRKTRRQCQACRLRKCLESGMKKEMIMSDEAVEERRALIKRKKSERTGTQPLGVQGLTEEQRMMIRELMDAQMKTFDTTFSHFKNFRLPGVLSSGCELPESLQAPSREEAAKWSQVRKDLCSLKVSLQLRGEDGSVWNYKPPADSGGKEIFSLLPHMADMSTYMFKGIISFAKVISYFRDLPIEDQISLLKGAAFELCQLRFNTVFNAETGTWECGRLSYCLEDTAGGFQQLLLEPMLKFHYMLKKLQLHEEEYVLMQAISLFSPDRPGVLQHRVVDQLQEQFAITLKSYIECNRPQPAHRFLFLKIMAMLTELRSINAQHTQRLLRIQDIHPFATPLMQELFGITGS
# In short: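 PXR-Luc HepG2 cells (CYP3A4 promoter-driven luciferase) were seeded in medium with 5% charcoal-stripped FBS, left 5 hr at 37 C, then exposed to compounds in DMSO for 24 hr. Luminescence was read after ONE-Glo addition.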
# [9] = molecular target: Cytochrome P450 2D6 (Homo sapiens) (UniProt P10635); assay: Cytochrome P450 Family 2 Subfamily D Member 6 (CYP2D6) small molecule antagonists: luciferase reporter qHTS assay (AID 1671196); also: nearly all actives have a fitted effect of over 50% in size; also: potency is read from the fitted curve at half-maximal effect; as to activity change, negative = inhibition: series mostly up to about 120 µM
# Cytochrome P450 2D6 (Homo sapiens), sequence (P10635 whole entry, looked up): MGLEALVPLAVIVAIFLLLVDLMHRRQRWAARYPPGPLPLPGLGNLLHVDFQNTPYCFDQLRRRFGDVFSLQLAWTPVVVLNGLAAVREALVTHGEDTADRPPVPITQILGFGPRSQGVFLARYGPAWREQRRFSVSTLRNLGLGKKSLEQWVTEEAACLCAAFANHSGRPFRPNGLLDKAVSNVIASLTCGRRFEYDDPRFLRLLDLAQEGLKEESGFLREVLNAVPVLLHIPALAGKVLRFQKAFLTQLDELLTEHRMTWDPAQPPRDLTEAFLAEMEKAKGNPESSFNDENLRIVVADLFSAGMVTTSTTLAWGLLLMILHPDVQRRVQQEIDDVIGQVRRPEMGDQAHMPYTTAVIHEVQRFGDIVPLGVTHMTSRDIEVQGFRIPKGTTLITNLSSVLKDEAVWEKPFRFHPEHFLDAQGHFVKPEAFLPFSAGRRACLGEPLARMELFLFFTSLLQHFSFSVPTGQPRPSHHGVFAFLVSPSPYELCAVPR
# In short: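 CYP2D6 enzyme–substrate mix was held with compound for 10 min at room temperature, then NADPH regeneration solution was added and the reaction ran 1 h at room temperature. Luciferin product was detected by luminescence after 20 min with detection reagent.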
# [10] = molecular target: Cytochrome P450 2C19 (Homo sapiens) (UniProt P33261); assay: Cytochrome P450 Family 2 Subfamily C Member 19 (CYP2C19) small molecule antagonists: luciferase reporter qHTS assay (AID 1671197); also: nearly all actives have a fitted effect of over 65% in size; also: potency is read from the fitted curve at half-maximal effect; as to activity change, negative = inhibition: series mostly up to about 120 µM
# Cytochrome P450 2C19 (Homo sapiens), sequence (P33261 whole entry, looked up): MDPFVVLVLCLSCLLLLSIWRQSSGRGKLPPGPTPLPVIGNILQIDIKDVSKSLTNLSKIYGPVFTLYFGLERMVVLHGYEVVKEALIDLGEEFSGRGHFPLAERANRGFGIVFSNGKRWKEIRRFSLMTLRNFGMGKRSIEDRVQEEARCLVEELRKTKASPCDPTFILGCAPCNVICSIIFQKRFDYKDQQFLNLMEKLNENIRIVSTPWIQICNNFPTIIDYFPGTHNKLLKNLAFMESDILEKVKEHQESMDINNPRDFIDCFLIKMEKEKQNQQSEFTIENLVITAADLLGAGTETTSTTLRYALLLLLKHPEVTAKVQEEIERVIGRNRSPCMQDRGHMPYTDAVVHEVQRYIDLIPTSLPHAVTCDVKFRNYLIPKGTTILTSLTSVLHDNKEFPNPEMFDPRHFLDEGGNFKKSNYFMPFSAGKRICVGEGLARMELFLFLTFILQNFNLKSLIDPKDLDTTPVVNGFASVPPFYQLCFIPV
# In short: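 P450-Glo CYP2C19 screening system; proluciferin substrate; DMSO compound stocks; 10 min RT preincubation; NADPH regeneration, 1 h at 37C; luciferin detection reagent, 20 min RT; luminescence as RLU.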
# [11] = molecular target: Cytochrome P450 2C9 (Homo sapiens) (UniProt P11712); assay: Cytochrome P450 Family 2 Subfamily C Member 9 (CYP2C9) small molecule antagonists: luciferase reporter qHTS assay (AID 1671198); also: nearly all actives have a fitted effect of over 50% in size; also: potency is read from the fitted curve at half-maximal effect; as to activity change, negative = inhibition: series mostly up to about 120 µM
# Cytochrome P450 2C9 (Homo sapiens), sequence (P11712 whole entry, looked up): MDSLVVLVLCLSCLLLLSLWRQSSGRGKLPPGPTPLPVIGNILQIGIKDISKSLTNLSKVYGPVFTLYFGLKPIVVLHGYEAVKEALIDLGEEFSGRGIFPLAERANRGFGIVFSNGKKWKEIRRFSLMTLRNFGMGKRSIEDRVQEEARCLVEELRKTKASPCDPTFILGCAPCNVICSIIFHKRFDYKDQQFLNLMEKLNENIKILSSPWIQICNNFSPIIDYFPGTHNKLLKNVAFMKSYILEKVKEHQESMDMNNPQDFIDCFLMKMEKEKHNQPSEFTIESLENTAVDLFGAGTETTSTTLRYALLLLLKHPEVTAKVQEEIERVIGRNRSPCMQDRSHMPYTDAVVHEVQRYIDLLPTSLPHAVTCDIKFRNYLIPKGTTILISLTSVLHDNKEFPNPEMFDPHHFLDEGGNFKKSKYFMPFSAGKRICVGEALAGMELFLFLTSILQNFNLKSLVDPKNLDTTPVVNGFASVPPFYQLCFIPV
# In short: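 P450-Glo proluciferin substrate with CYP2C9 enzyme; 10 min RT preincubation, then NADPH regeneration 1 h at 37C; luciferin detection reagent 20 min RT, luminescence in relative luminescence units.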
# [12] = molecular target: Cytochrome P450 1A2 (Homo sapiens) (UniProt P05177); assay: Cytochrome P450 Family 1 Subfamily A Member 2 (CYP1A2) small molecule antagonists: luciferase reporter qHTS assay (AID 1671199); also: nearly all actives have a fitted effect of over 50% in size; also: potency is read from the fitted curve at half-maximal effect; as to activity change, negative = inhibition: series mostly up to about 120 µM
# Cytochrome P450 1A2 (Homo sapiens), sequence (P05177 whole entry, looked up): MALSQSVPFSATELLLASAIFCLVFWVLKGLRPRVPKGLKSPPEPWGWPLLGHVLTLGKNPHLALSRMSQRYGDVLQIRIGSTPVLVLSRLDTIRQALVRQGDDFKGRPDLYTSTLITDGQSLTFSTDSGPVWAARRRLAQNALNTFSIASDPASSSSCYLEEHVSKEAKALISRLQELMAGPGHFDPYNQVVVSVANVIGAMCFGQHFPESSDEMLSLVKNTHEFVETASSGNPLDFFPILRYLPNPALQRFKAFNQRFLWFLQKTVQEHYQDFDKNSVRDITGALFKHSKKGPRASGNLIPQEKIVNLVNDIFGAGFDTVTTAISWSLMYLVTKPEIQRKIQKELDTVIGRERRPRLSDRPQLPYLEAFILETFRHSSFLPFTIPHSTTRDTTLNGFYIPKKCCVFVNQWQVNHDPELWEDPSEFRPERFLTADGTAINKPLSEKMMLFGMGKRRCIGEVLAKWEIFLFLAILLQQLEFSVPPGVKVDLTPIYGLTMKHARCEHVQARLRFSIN
# In short: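 Human CYP1A2 activity measured with a P450-Glo proluciferin substrate; compounds in DMSO preincubated 10 min at room temperature with enzyme-substrate mix, then NADPH regeneration system added for 1 h. Luciferin detection reagent, 20 min, luminescence read.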
# [13] = molecular target: Voltage-gated inwardly rectifying potassium channel KCNH2 (Homo sapiens) (UniProt Q12809); assay: Human Ether-a-go-go-Related Gene (hERG) channel small molecule antagonists: fluorescence cell-based qHTS assay (AID 1671200)
# Voltage-gated inwardly rectifying potassium channel KCNH2 (Homo sapiens), sequence (Q12809 whole entry, looked up): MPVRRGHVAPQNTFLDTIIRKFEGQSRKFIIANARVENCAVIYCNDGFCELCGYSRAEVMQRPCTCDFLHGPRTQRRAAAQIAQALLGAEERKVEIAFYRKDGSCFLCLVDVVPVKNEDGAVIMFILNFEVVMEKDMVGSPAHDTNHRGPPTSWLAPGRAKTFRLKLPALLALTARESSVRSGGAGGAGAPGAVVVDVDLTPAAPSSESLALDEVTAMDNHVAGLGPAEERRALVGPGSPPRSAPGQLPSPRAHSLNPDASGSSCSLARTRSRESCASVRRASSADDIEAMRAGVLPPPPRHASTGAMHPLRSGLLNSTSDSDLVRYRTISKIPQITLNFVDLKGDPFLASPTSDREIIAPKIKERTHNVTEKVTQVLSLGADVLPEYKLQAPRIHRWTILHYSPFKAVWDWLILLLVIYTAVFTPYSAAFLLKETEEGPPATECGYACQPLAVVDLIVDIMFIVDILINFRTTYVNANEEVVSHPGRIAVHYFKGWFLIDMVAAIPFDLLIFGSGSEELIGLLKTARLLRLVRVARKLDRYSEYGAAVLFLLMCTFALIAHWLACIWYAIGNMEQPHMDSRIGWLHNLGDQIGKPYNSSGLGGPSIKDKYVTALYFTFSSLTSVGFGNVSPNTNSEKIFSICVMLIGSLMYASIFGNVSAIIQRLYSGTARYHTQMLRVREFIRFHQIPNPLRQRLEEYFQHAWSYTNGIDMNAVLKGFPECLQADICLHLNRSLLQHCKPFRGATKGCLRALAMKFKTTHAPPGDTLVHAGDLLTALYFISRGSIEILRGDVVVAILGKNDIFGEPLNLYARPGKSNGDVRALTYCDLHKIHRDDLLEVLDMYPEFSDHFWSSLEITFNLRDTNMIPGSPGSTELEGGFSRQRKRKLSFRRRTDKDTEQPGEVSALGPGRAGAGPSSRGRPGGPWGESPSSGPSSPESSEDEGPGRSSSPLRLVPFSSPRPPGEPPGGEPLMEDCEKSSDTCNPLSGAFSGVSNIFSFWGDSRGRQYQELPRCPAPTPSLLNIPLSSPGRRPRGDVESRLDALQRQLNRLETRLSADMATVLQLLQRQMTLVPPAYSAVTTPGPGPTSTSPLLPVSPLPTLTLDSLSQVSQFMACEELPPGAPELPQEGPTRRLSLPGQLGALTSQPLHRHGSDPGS
# In short: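 Thallium served as the potassium surrogate; its influx into dye-loaded U2OS cells carrying the channel was measured by fluorescence over 2 min.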
# [14] = molecular target: Cytochrome P450 3A4 (Homo sapiens) (UniProt P08684); assay: Cytochrome P450 Family 3 Subfamily A Member 4 (CYP3A4) small molecule antagonists: luciferase reporter qHTS assay (AID 1671201)
# Cytochrome P450 3A4 (Homo sapiens), sequence (P08684 whole entry, looked up): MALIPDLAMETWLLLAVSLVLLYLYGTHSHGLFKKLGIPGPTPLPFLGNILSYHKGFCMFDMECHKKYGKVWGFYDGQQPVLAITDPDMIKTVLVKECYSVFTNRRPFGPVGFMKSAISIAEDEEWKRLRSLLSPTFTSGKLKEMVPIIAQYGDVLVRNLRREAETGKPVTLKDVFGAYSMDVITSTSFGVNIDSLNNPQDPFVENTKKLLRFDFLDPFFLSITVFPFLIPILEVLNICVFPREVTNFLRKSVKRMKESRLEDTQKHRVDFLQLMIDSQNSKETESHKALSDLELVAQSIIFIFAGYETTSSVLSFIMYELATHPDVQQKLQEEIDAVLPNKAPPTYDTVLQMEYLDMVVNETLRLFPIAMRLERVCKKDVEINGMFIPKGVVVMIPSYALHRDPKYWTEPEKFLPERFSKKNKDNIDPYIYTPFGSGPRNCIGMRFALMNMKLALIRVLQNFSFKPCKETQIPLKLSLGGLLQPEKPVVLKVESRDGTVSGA
# In short: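 Relative luminescence units after 20 min with luciferin detection reagent served as read-out. Beforehand, CYP3A4 turned over a proluciferin substrate for 1 h at room temperature with NADPH regeneration, following 10 min compound preincubation.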
# [15] = molecular target: Thyrotropin-releasing hormone receptor (Homo sapiens) (UniProt P34981); assay: qHTS assay to identify small molecule agonists of the thyrotropin-releasing hormone receptor (TRHR) signaling pathway (AID 1346891; calls by dose curve; also: series mostly up to about 58 µM)
# In short: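 Compounds were tested as agonists at 15 concentrations, in triplicate, on TRHR-Hek293 cells; calcium-sensitive dye fluorescence was recorded for 3 min following addition.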
# [16] = molecular target: Nuclear receptor subfamily 1 group I member 2 (Rattus norvegicus) (UniProt Q9R1A7); assay: Rat pregnane X receptor (rPXR) activation by small molecules, qHTS assay (AID 1346983); conditions: rPXR luciferase reporter cells, One-Glo luminescence, 24 h; active compounds read high; also: nearly all actives have a fitted effect of over 20% in size
# Nuclear receptor subfamily 1 group I member 2 (Rattus norvegicus), sequence (Q9R1A7 whole entry, looked up): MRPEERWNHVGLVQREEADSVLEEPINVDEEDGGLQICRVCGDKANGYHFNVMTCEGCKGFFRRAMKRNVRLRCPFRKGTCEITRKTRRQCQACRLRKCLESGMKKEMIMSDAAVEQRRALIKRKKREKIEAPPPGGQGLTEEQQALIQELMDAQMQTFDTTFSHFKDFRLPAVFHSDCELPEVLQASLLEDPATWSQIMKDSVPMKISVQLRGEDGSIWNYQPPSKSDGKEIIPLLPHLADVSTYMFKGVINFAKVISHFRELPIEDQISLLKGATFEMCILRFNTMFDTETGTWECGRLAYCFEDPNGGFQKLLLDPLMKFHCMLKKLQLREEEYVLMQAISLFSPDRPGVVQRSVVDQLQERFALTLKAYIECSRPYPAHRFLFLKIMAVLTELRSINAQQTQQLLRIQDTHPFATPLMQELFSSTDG
# In short: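 Cell-based rPXR activation assay: rPXR cells, 2,000 per well, rested 5hr at 37 C, then exposed to compounds in DMSO for 24 hr at 37 C. Luciferase activity read by One-Glo luminescence after 30 min at room temperature.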
# [17] = molecular target: Nuclear receptor subfamily 1 group I member 2 (Homo sapiens) (UniProt O75469); assay: CYP3A4 induction through human pregnane X receptor (PXR) by small molecules, qHTS assay (AID 1346984); also: nearly all actives have a fitted effect of over 40% in size
# In short: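 DPX-2 cells (HepG2 co-transfected with PXR and CYP3A4 promoter-luciferase) treated with compounds 24 h at 37C; luciferin-IPA CYP3A4 substrate 3uM final added for 3 h, then One-Glo; luminescence read. qHTS format.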
# [18] = molecular target: Nuclear receptor subfamily 1 group I member 2 (Homo sapiens) (UniProt O75469); assay: Human pregnane X receptor (PXR) activation by small molecules, qHTS assay (AID 1346985); also: nearly all actives have a fitted effect of over 40% in size
# In short: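 DPX-2 cells (HepG2 co-transfected with a PXR response element and a CYP3A4-promoter luciferase construct) were seeded at 2,000 per well, rested 5 hr at 37C, then exposed to DMSO-dissolved compounds for 24 hr. Activation was read as luciferase luminescence.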
smiles,measurement,setting,value
CCC(=O)Oc1ccc2c(c1)CC[C@@H]1[C@@H]2CC[C@@]2(C)[C@H]1C[C@@H](OC(=O)CC)[C@@H]2OC(=O)CC,outcome,[1],inactive
same,outcome,[2],inactive
same,outcome,[3],inactive
same,outcome,[4],inactive
same,Potency,[5],inactive
same,outcome,[6],inactive
same,outcome,[7],inactive
same,Potency,[8],inactive
same,Potency,[9],inactive
same,Potency,[10],27.5 µM (active)
same,Potency,[11],24.5 µM (active)
same,Potency,[12],inactive
same,Potency,[13],inactive
same,Potency,[14],inactive
C=C(C)[C@@H]1CC=C(C)CC1,outcome,[1],inactive
same,outcome,[3],inactive
same,outcome,[4],inactive
same,Potency,[5],inactive
same,outcome,[6],inactive
same,outcome,[7],inactive
same,Potency,[8],inactive
same,Potency,[9],inactive
same,Potency,[10],inactive
same,Potency,[11],inactive
same,Potency,[13],inactive
same,Potency,[14],inactive
CCOc1ccccc1OCC1CNCCO1 (stereo not drawn),outcome,[1],inactive
same,outcome,[2],inactive
same,outcome,[15],inactive
same,outcome,[3],inactive
same,outcome,[4],inactive
same,Potency,[5],inactive
same,outcome,[6],inactive
same,outcome,[7],inactive
same,Potency,[8],inactive
same,Potency,[10],inactive
same,Potency,[11],inactive
same,Potency,[12],0.575 µM (active)
same,Potency,[13],inactive
CC(=O)CC(=O)Nc1ccc(C)cc1C,outcome,[1],inactive
same,outcome,[2],inactive
same,outcome,[15],inactive
same,outcome,[4],inactive
same,Potency,[5],inactive
same,outcome,[6],inactive
same,outcome,[7],inactive
same,Potency,[8],inactive
same,Potency,[9],inactive
same,Potency,[11],31.7 µM (active)
same,Potency,[12],15.9 µM (active)
same,Potency,[13],inactive
CC(C)=CCC/C(C)=C/COC=O,outcome,[1],inactive
same,outcome,[2],inactive
same,outcome,[15],inactive
same,outcome,[3],inactive
same,outcome,[4],inactive
same,Potency,[5],inactive
same,outcome,[6],inactive
same,outcome,[7],inactive
same,Potency,[8],inactive
same,Potency,[9],inactive
same,Potency,[10],inactive
same,Potency,[11],inactive
same,Potency,[13],inactive
same,Potency,[14],inactive
COc1ccc2c(c1)c1c3n2CCN(C)C3=NCC1,outcome,[1],inactive
same,outcome,[2],inactive
same,outcome,[4],inactive
same,Potency,[5],inactive
same,outcome,[6],inactive
same,outcome,[7],inactive
same,Potency,[8],inactive
same,max activation,[16],5.26%
same,Potency,[17],inactive
same,Potency,[18],inactive
same,Potency,[9],15.5 µM (active)
same,Potency,[10],inactive
same,Potency,[11],inactive
same,Potency,[13],inactive
same,Potency,[14],inactive
CNCCS(=O)(=O)O,outcome,[1],inactive
same,outcome,[2],inactive
same,outcome,[15],inactive
same,outcome,[4],inactive
same,Potency,[5],inactive
same,outcome,[6],inactive
same,outcome,[7],inactive
same,Potency,[9],inactive
same,Potency,[10],inactive
same,Potency,[11],inactive
same,Potency,[12],35.9 µM (active)
same,Potency,[13],inactive
CC(C)Nc1ccccc1,outcome,[1],inactive
same,outcome,[2],inactive
same,outcome,[15],inactive
same,outcome,[3],inactive
same,outcome,[4],inactive
same,Potency,[5],inactive
same,outcome,[6],inactive
same,outcome,[7],inactive
same,Potency,[8],inactive
same,Potency,[9],inactive
same,Potency,[10],inactive
same,Potency,[11],inactive
same,Potency,[13],inactive
same,Potency,[14],inactive
COC(=O)/C=C\C(=O)O,outcome,[1],inactive
same,outcome,[2],inactive
same,outcome,[15],inactive
same,outcome,[4],inactive
same,Potency,[5],inactive
same,outcome,[6],inactive
same,outcome,[7],inactive
same,Potency,[8],inactive
same,Potency,[9],inactive
same,Potency,[10],inactive
same,Potency,[11],inactive
same,Potency,[12],inactive
same,Potency,[13],inactive
same,Potency,[14],inactive
CC1(C)CC(OC(=O)CCCCCCCCC(=O)OC2CC(C)(C)NC(C)(C)C2)CC(C)(C)N1,activation,[1],0.453% [at 15.8 µM]
same,"activity, negative = inhibition",[2],0.698% [at 10.5 µM]
same,caspase activation,[4],0.485% [at 19 µM]
same,"activity change, negative = cytotoxicity",[5],-1.35% [at 19 µM]
same,caspase-3/7 activation,[6],-0.118% [at 19 µM]
same,"activity change, negative = cytotoxicity",[7],-0.861% [at 19 µM]
same,activation,[8],26.4% [at 19 µM]
same,"activity change, negative = inhibition",[9],-17.8% [at 23.6 µM]
same,"activity change, negative = inhibition",[11],-10.9% [at 23.6 µM]
same,"activity change, negative = inhibition",[12],-5.32% [at 23.6 µM]
same,"activity change, negative = inhibition",[13],-0.993% [at 15.8 µM]
CCC(C)OC(C)CC (stereo not drawn),outcome,[1],inactive
same,outcome,[4],inactive
same,Potency,[5],inactive
same,outcome,[6],inactive
same,outcome,[7],inactive
same,Potency,[8],inactive
same,Potency,[9],inactive
same,Potency,[10],inactive
same,Potency,[11],inactive
same,Potency,[12],inactive
same,Potency,[13],inactive
CO[C@@]1(NC(=O)Cc2cccs2)C(=O)N2C(C(=O)O)=C(COC(N)=O)CS[C@@H]21,outcome,[1],inactive
same,outcome,[15],inactive
same,outcome,[4],inactive
same,Potency,[5],inactive
same,outcome,[6],inactive
same,outcome,[7],inactive
same,Potency,[8],inactive
same,Potency,[9],inactive
same,Potency,[10],inactive
same,Potency,[11],inactive
same,Potency,[12],inactive
same,Potency,[13],inactive
same,Potency,[14],inactive
CCCCCC(C)O (stereo not drawn),outcome,[1],inactive
same,outcome,[2],inactive
same,outcome,[3],inactive
same,outcome,[4],inactive
same,Potency,[5],inactive
same,outcome,[6],inactive
same,outcome,[7],inactive
same,Potency,[8],inactive
same,Potency,[9],inactive
same,Potency,[10],inactive
same,Potency,[11],inactive
same,Potency,[13],inactive
same,Potency,[14],inactive

# From PubChem BioAssay (Tox21)
